Pemphigus Ab inh = human desmoglein-3 autoantibody binding inhibition; AID 588358; DSG3-coupled beads, scFv-anti-DSG3-GFP binding, flow cytometry; active compounds read low; 310,000 compounds, 0.48% hits; binding (percent of control), % at 10 µM; P32926;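 active = binding more than 3 SD below its plate's average and above zero; inconclusive = below that plate limit but binding exactly zero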;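 note: hits lower antibody fragment binding to DSG3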
Target sequence (P32926 whole entry, looked up, the tested form may be a part): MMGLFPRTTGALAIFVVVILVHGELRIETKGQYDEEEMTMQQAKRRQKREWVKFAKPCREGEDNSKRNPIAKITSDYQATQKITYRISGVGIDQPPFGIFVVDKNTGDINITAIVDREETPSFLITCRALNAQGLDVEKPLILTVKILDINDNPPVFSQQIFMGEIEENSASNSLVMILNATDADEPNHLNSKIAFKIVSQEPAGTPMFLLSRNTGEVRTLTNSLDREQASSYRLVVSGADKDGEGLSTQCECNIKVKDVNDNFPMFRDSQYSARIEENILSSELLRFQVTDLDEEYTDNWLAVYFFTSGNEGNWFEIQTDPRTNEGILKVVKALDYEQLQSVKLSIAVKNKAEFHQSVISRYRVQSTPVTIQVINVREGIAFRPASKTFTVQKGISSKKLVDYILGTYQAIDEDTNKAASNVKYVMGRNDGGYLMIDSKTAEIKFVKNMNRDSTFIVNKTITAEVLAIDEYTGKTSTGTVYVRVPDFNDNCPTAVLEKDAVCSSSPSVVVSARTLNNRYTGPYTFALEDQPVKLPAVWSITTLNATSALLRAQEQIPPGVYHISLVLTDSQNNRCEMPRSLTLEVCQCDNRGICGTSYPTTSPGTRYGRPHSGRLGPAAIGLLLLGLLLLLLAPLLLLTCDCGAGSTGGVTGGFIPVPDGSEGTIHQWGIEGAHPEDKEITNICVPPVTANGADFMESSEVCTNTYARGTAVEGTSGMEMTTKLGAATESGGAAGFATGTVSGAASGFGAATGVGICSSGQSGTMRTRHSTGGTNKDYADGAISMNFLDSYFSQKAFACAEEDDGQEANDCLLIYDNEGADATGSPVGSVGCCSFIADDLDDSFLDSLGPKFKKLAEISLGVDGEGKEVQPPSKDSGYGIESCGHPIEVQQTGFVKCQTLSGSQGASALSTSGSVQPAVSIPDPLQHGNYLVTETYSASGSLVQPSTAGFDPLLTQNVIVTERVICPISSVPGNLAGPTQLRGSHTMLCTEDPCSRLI
MsrA inhibitor = inhibitors of bovine MsrA; purified bovine MsrA, absorbance read-out; inhibition, % at 15.5 µM; 360,000 compounds, 0.75% hits; AID 651718; in the data active = inhibition above about 4.5%
rCAG RNA binder = molecules binding r(CAG) RNA repeats; r(CAG) RNA repeat, TO-PRO-1 dye displacement fluorescence; inhibition, % at 3 µM; 370,000 compounds, 1.3% hits;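 active = inhibition above the plate cutoff, the mean of all test compounds on that plate plus 3 SD, cut at about 35% in these data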;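 note: higher means more dye released from RNA so lower well fluorescence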
MsrA act = activators of bovine methionine sulfoxide reductase A; purified bovine MsrA, absorbance read-out; activation, % at 10.6 µM; 360,000 compounds, 0.3% hits; in the data active = activation above about 7.5%
DAGLB inhibitor = blocks human DAGLB lipase activity; Q8NCG7; HEK293T DAGLB membrane lysate, EnzChek fluorogenic substrate; inhibition, % at 5.17 µM; 340,000 compounds, 0.059% hits; AID 504411; in the data active = inhibition above about 34%
NadD block = NadD (S. aureus) enzyme inhibition | inhibition, % at 20 µM | 360,000 compounds, 0.78% hits | purified NadD enzyme, colorimetric absorbance read-out; in the data active = inhibition above about 26%
rCAG bind conf = r(CAG) RNA repeat binding, confirmation; shares compounds with rCAG RNA binder; TO-PRO-1 dye displacement fluorescence; inhibition, % at 3 µM; 4,300 compounds, 70% hits;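 active = inhibition above a per-plate cutoff, the mean inhibition of sample wells plus 3 SD, cut at about 35% in these data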;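 note: loss of TO-PRO-1 fluorescence as compound displaces dye from 1x1 AA loop RNA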
DNA CAG counter = disrupts DNA CAG TO-PRO-1 complex, flagging rCAG hits. shares compounds with rCAG RNA binder. d(CAG) DNA oligo TO-PRO-1 dye displacement, fluorescence. inhibition, % at 3 µM. 4,300 compounds, 94% hits. AID 652068;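 active = inhibition above its plate's cutoff, the mean test-well inhibition plus 3 SD, cut at about 4.8% in these data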;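 note: hits displace the dye from DNA and so lower well fluorescence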
Numbers stand for hits; 0 = inactive; ? = inconclusive; - = no result shown. Sampled rows, rich in hits. Any-hit rate of the full collection: about 3.2%.

SMILES	Pemphigus Ab inh	MsrA inhibitor	rCAG RNA binder	MsrA act	DAGLB inhibitor	NadD block	rCAG bind conf	DNA CAG counter
COc1ccc(Oc2ccc(/C=C/C(=O)c3ccc(O)cc3)cc2[N+](=O)[O-])cc1	-	0	36.5	0	0	0	0	10.7
O=C(CSc1nnc(COc2ccccc2)n1-c1ccccc1)Nc1ccc(S(=O)(=O)Nc2nccs2)cc1	-	-	74.6	-	-	-	65.2	27.7
CC1(C)CC(Cc2cccc(C(F)(F)F)c2)N(C(=O)OC(C)(C)C)C1 (stereo unspecified)	0	0	0	0	0	0	-	-
CCc1ccc([C@@H]2CC=C(C(=O)O)[C@H](c3ccccc3)N2S(=O)(=O)c2ccc(C)cc2)cc1	0	0	76	0	0	0	67	27
CC(C)(C)c1ccc(/C=C2\Oc3cc(O)ccc3C2=O)cc1	0	0	58	0	0	0	50	16
COc1cccc(/C=N/Nc2snc(SC)c2C#N)c1	0	0	46.6	0	0	0	36.1	15.1
O=C(NC1CCCCN(Cc2cccc(Cl)c2)C1=O)c1ccc(COc2ccccc2)cc1 (stereo unspecified)	-	-	0	-	-	-	-	-
CCOC(=O)C1CC2=C(CC(C)(C)CC2=O)N(CCOC)C1=O (stereo unspecified)	0	0	0	0	0	0	-	-
CN(C)/C=C1\N=C(c2ccc(Cl)cc2Cl)OC1=O	0	0	0	0	0	0	-	-
CC(C)N(Cc1cn(Cc2ccccc2)nn1)S(=O)(=O)c1ccc(F)cc1Br	-	-	0	-	-	-	-	-
CC(C)(C)c1ccc(CC(=O)N2CCC2(C)C(=O)NS(=O)(=O)c2cccc(F)c2)cc1 (stereo unspecified)	-	0	39	0	-	0	0	5.4
CCN(CC)C(=O)C(=O)c1cccn1-c1c(Cl)cccc1C#N	0	0	36.5	0	0	0	0	0
COc1ccc(S(=O)(=O)N(C)C[C@H]2Oc3ncc(C#CC4(O)CCCC4)cc3C(=O)N([C@@H](C)CO)C[C@@H]2C)cc1	-	0	0	0	0	0	-	-
O=C(O)c1cccc(-c2ccc(/C=N/Nc3ccc([N+](=O)[O-])cc3)o2)c1	0	0	59	0	0	0	49	15
N#Cc1nnn2c1nc(N)c1c(Cl)cccc12	-	0	0	0	-	0	-	-
CSc1nsc2nc(=O)c(/C=C3\C(C)=Nc4ccccc43)c(N)n12	0	0	41.9	0	0	0	0	4.7
COc1ccc(C2/C(=C(/O)c3ccc4c(c3)CC(C)O4)C(=O)C(=O)N2CCCN2CCOCC2)cc1 (stereo unspecified)	0	0	0	0	0	0	-	-
CC1(C)CC(=O)C2=C(C1)OC1=C(C(=O)CC(C)(C)C1)C2c1cc([N+](=O)[O-])cc([N+](=O)[O-])c1O	0	0	52.6	0	0	0	64.1	24.2
COC(=O)C1CN(CCO)CCS(=O)(=O)N1Cc1cn(Cc2cccc(Cl)c2)nn1 (stereo unspecified)	-	-	0	-	-	-	-	-
O=C(CSc1ccccn1)Nc1ccc2c(c1)C(=O)c1ccccc1C2=O	0	0	0	0	0	0	-	-
CCOC(=O)c1cc(-c2cccs2)nc2onc(C)c12	0	0	0	0	0	0	-	-
Cc1ccc(S(=O)(=O)NC(=O)C2(C)CCN2C(=O)c2ccccc2CCc2ccccc2)cc1 (stereo unspecified)	-	0	48	0	-	0	48	14
CCc1nnc(NS(=O)(=O)c2ccc(NCc3cc(Cl)ccc3O)cc2)s1	0	0	65.0	0	0	0	46.2	14.4
COc1ccc(C=CC(=O)c2ccc(OCc3ccccc3)c(OC)c2)cc1OC	0	0	0	0	0	0	-	-
O=S(=O)(Nc1ncccn1)c1ccc(NC(=S)NCCc2ccc(Cl)cc2)cc1	0	0	38.4	0	0	0	0	0
SMILES	Pemphigus Ab inh	MsrA inhibitor	rCAG RNA binder	MsrA act	DAGLB inhibitor	NadD block	rCAG bind conf	DNA CAG counter
COc1ccccc1CNC(=O)N1CCN(Cc2nc3ccccc3c(=O)[nH]2)CC1	-	-	0	-	-	-	-	-
Cc1ccc(NC(=S)NNC(=O)c2ccc(N3CCOCC3)c([N+](=O)[O-])c2)cc1C	0	0	58	0	0	0	61	26
Cc1ccc(S(=O)(=O)N2[C@@H](c3cccc(Cl)c3)C(C(=O)O)=CC[C@H]2c2ccc(Cl)cc2)cc1	0	0	0	0	0	0	-	-
Cc1ccc(-c2nn(-c3ccccc3)cc2/C=N/NS(=O)(=O)c2ccccc2)cc1	0	0	37	0	0	0	41	14
COc1cccc(/C=N/NC(=O)c2oc3nc(-c4ccccc4)cc(-c4ccco4)c3c2N)c1	0	0	0	0	0	0	-	-
CCn1c(SCC(=O)Nc2ccc3c(c2)c2ccccc2n3CC)nnc1-c1ccco1	0	0	35	0	0	63	0	13
CCCCCCCCN1C(=O)[C@@H](CC(=O)NCCCOC)C[C@@]2(C(=O)OC)C1=C[C@H](C(C)C)O[C@@H]2C1CC1	-	-	0	-	-	-	-	-
O=C(O)c1ccc(N/N=C/c2ccc(-c3ccc(Cl)cc3Cl)o2)cc1	0	0	92	0	0	0	84	51
CC1(C)CC(=O)C(CC(=O)c2ccccc2)=C(NN=C(N)N)C1	0	0	0	0	0	0	-	-
COc1cc(/C=N/NS(=O)(=O)c2ccc(C)c([N+](=O)[O-])c2)cc([N+](=O)[O-])c1O	0	0	0	0	0	0	-	-
O=C(Cn1cnc2c(cnn2-c2ccc(F)cc2)c1=O)N1CCN(c2ccccc2)CC1	0	0	0	0	0	0	-	-
COC(=O)C1=C(C)N(Cc2ccc(C(F)(F)F)cc2)C(=NCc2ccc(OC)cc2)NC1c1ccccc1C(F)(F)F (stereo unspecified)	-	0	0	-	-	-	-	-
Cc1ccc2[nH]c(O)c(N=NC(N)=S)c2c1	0	0	0	0	0	0	-	-
COC(=O)[C@]12C=CCN1[C@H](c1ccc(OC)c(OC)c1)c1c(c3ccccc3n1S(=O)(=O)c1ccc(C)cc1)C2	-	-	0	-	-	-	-	-
Cc1c(C(=O)O)cccc1-c1ccc(/C=N/Nc2ccc(Br)cc2)o1	0	0	50	0	0	0	64	21
CCCS(=O)(=O)c1c(S(=O)(=O)CCC)c2c(N)cccn2c1C(=O)c1ccccc1	0	0	42.9	0	0	0	0	10.3
O=C(O)c1c2c(nc3ccc(S(=O)(=O)N4CCC(C(=O)NC5CCCCCC5)CC4)cc13)CCCC2	0	0	36	0	0	0	41	13
O=C(Nc1ccc2c(c1)oc1ccccc12)c1cccnc1	-	0	0	0	0	0	-	-
O=C(O)C(Cc1ccccc1)Nc1ccc([N+](=O)[O-])cc1[N+](=O)[O-] (stereo unspecified)	0	0	0	0	0	0	-	-
COc1ccc(NS(=O)(=O)c2cccc(C(=O)NNC(=O)c3cc(C)oc3C)c2)cc1	0	0	0	0	0	0	-	-
Fc1ccccc1-c1n[nH]c(=S)n1N=Cc1ccc(OCc2ccccc2)cc1	-	-	70.3	-	-	-	58.0	19.5
O=S(=O)(Nc1cccc(S(=O)(=O)N2CCCC2)c1)c1ccc(Cl)cc1	?	0	36	0	0	0	0	6.5

Bioassay records: PubChem BioAssay, several laboratories
